# Data published in PubChem BioAssay (NCI).
# Compounds without any hit were thinned out: in the full panel of roughly 83,000, 20% have a hit.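 Percent growth is the endpoint: 0 to 100 indicates growth inhibition (40 means 60% inhibition), 0 means no net growth, and negative values indicate cell death.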 A number with no mark means an inactive call. Calls of active or inactive are those of the source. How the source made its calls: active means growth percent below 10; inactive means the rest.
# Tests used:
# Assay in all cases: NCI-60 one-dose screen, 48 h (100 = growth as untreated, 0 = no growth, -100 = all killed)
# Conditions in all cases: 10 µM
# [1] = system: T-47D breast
# [2] = system: MDA-MB-435 melanoma
# [3] = system: SW-620 colon
# [4] = system: MCF7 breast
# [5] = system: HCT-116 colon
# [6] = system: HCC-2998 colon
# [7] = system: KM12 colon
# [8] = system: BT-549 breast
SMILES,growth [1],growth [2],growth [3],growth [4],growth [5],growth [6],growth [7],growth [8]
Cc1ccc(C(SCC(N)C(=O)O)(c2ccc(C)cc2)c2ccc(C)cc2)cc1 (centres undefined),27.2%,-59.8% (active),20.5%,9.12% (active),-25.5% (active),1.38% (active),0.314% (active),–
CCN(CC)CCCOc1cccc2c1C(=O)c1cccc(OCCCN(CC)CC)c1C2=O,61.7%,39.7%,24.4%,11.9%,22.5%,57.4%,40.9%,–
O=C(CCCCC(=O)Oc1c(Cl)cc(Cl)cc1[N+](=O)[O-])Oc1c(Cl)cc(Cl)cc1[N+](=O)[O-],102%,103%,112%,86.3%,101%,103%,99.7%,–
CCCCCCCCCCOC(c1ccccc1)c1ccccc1,77.1%,–,98.1%,91.1%,58.6%,99%,89.1%,–
Nc1nccc(OCCO)n1,94.1%,104%,107%,91.2%,97.8%,97.4%,97.8%,–
O=[N+]([O-])c1ccc(/C(=C/c2ccccc2)[n+]2ccccc2)cc1,–,101%,103%,98.7%,107%,126%,125%,109%
CC(C)=CCC/C(C)=C/CC/C(C)=C/CC/C=C(\C)CC/C=C(\C)CCC(=O)Nc1ccn(C2OC(CO)C(O)C2(F)F)c(=O)n1 (centres undefined),–,29.9%,33.6%,21.8%,20.3%,82.4%,–,18.3%
CCN(CC)CCCC(Nc1c2ccc(Cl)cc2nc2ccc(OC)cc12)c1ccc(F)cc1 (centres undefined),–,-86.9% (active),-53.9% (active),-62.9% (active),-41% (active),-85% (active),14.7%,81.5%
Cc1cc(Cl)ccc1Nc1nc(C(F)(F)F)ccc1C(=O)N/N=C/c1cccc(O)c1,–,56%,27.8%,29.9%,17.6%,31.9%,41.8%,9.22% (active)
CC(=O)OC/C=C(/C)C[P+](c1ccccc1)(c1ccccc1)c1ccccc1,14.4%,53.3%,53.6%,33.3%,26%,80.4%,33.3%,–
Oc1ccc(-c2[nH]c3ccccc3c2-c2nc3ccccc3o2)cc1,–,0.478% (active),40.9%,24.1%,23.7%,58.5%,21%,64.7%
CN(C)CCCOc1ccccc1NC1=C(Cl)C(=O)C(Nc2ccccc2OCCCN(C)C)=C(Cl)C1=O,-37% (active),-76.2% (active),-46.8% (active),-52.7% (active),-82.5% (active),-87% (active),-34.2% (active),–
NNC(=O)Oc1c(Cl)cc(Cl)cc1[N+](=O)[O-],98.5%,107%,105%,87.9%,102%,103%,106%,–
Cc1ccc(-n2nnnc2N)c(C)c1,112%,102%,96%,95.9%,98.7%,95%,108%,–
Cc1ccc(S(=O)(=O)N(C)CCCCCC(=O)O)cc1,95.7%,105%,109%,89.5%,100%,105%,95.3%,–
COc1ccc(-c2onc(N)c2-c2cc(OC)c3c(c2)OCO3)cc1,–,-24.1% (active),16.8%,8.88% (active),15.5%,52.1%,21.8%,42.6%
S=C1N(c2ccccc2)CN(C2CCCCC2)CN1c1ccccc1,94.3%,–,104%,88.7%,102%,102%,110%,–

SMILES,growth [1],growth [2],growth [3],growth [4],growth [5],growth [6],growth [7],growth [8]
CN(C)CCN(Cc1ccccc1)c1ccc2ccccc2n1,86.3%,–,91.8%,86.7%,90.4%,97.5%,101%,–
C=CCSC(CC)(CC)C(=O)NC,102%,109%,103%,94.6%,94%,102%,104%,–
O=C(CC(CC(=O)c1ccccc1)c1ccccc1O)c1ccccc1,83%,99.1%,96.7%,89.3%,88.5%,105%,99.8%,–
Nc1ncnc2c1ncn2C1(CO)OCC(O)C(O)C1O (centres undefined),96.2%,–,110%,101%,108%,101%,98.6%,–
CCOC(=O)c1sc2ncnc(Nc3ccc4c(cnn4C(=O)Nc4ccccc4)c3)c2c1C,–,54.2%,50%,55.8%,34.4%,98.4%,65.5%,48.9%
CCOC(=O)C(C)(c1ccccc1)c1ccccc1,99.1%,106%,105%,99.6%,102%,109%,96.4%,–
COc1cc2c(cc1OC)C(C(CCCCCC(CCC(C)C)C1NCCc3cc(OC)c(OC)cc31)CCC(C)C)NCC2 (centres undefined),-85.2% (active),–,-83.8% (active),-92.7% (active),-100% (active),-94.2% (active),-97% (active),–
COc1cc(C2CC(c3ccc4c(c3)OCO4)=NN2c2ccccc2)cc(OC)c1OC (centres undefined),–,30.7%,89.4%,87.4%,93.5%,83.2%,60.9%,71.9%
Nc1ncc(-c2cnn(C3CCNCC3)c2)cc1-c1nc2ccccc2o1,-4.42% (active),-55.5% (active),-60.4% (active),11.6%,-2.99% (active),14.2%,-81.3% (active),–
CC[C@@H](C(=O)[C@@H](C)[C@@H](O)[C@H](C)[C@@H]1O[C@@H]([C@@H](CC)C(=O)N(CC)CC)CC[C@@H]1C)C1O[C@]2(C=CC(=O)[C@]3(CC[C@@](C)([C@H]4CC[C@](O)(CC)[C@H](C)O4)O3)O2)[C@H](C)C[C@@H]1C (some centres undefined),–,30.2%,25.3%,5.81% (active),5.97% (active),29%,40.9%,43.8%
O=C(CI)OCC(COC(=O)CI)OC(=O)CI,–,91.5%,27.5%,56.1%,56.3%,102%,102%,74.6%
Cc1ccc(NCCN(C)CC(C)O)c2c(=O)c3ccc(Cl)cc3sc12 (centres undefined),49.7%,-49% (active),-46.4% (active),17.4%,-48.8% (active),18%,43.7%,–
Cc1ccc(C(C)C)c(O)c1NC(=O)OC(C)C,–,106%,103%,92.7%,91.9%,89.5%,100%,96.1%
N#Cc1cnn(C(=O)c2nn(-c3ccc(Cl)cc3)cc2O)c1N,3.29% (active),–,38%,10.9%,6.75% (active),11.9%,19.1%,–
CCN(CC)CCNc1ccc(C)c2sc3cc(Cl)ccc3c(=O)c12,33.1%,-44.8% (active),2.58% (active),19.8%,11.4%,23.3%,32.2%,–
CC1=NN(C(=O)c2nn(-c3ccc(Cl)cc3)cc2O)C(=O)C1,48.5%,59.8%,46.3%,52.4%,28.5%,54.1%,49%,–
